# Assay outcomes deposited in PubChem BioAssay by National Center for Advancing Translational Sciences (NCATS).
# HCV inh – qHTS Assay for Inhibitors of Hepatitis C Virus (HCV) | Huh7.5.1 HCVcc-Cre infection, luciferase reporter, 44 h | AID 651820, 2012 | 3.4% of 340,000 active | Potency, µM (doses to about 41.8 µM), without a hit: at the top dose activity change, negative = inhibition, usual class: inhibitors; active = well fitted inhibition curve with a large enough effect; inconclusive = small, poorly fitted or top-dose-only effect, or another doubt; inactive = no such curve, though single readings can be large or run the other way; note: potency is the fitted concentration of half-maximal effect
#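 Reporter virus HCVcc-Cre (~0.5 moi) infects cells exposed to compound; seeding density 1,000 cells/well with 4 h settling beforehand. Luminescence, 15 sec read, taken 44 h post-infection following a 15 min RT substrate incubation.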
# HCMV antiviral – qHTS Assay for inhibitors of the human cytomegalovirus (HCMV); activity change, negative = inhibition, % at 57.5 µM; 4.5% of 410,000 active; HFF cells, HCMV-luciferase reporter, 72 h; stronger effect = lower value; AID 1259415, 2018; in the data active = activity change below about -60%; inconclusive = no clear call, values can overlap the other calls; inactive = above about -39%
#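 Luciferase read-out from HCMV-luciferase-infected HFFs (MOI 1 PFU/cell) 72 h post infection at 37C; compounds added after 16 h cell attachment; activity normalized between buffer-only basal and Salinomycin (10uM) inhibitor controls.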
# VACV mCherry inh – qHTS for Stage-Specific Inhibitors of Vaccinia Orthopoxvirus: mCherry Reporter Primary qHTS; Vaccinia virus mCherry reporter infection, fluorescence; Potency, µM (series often up to 36.5 µM), for inactives: at the top dose activity change, negative = inhibition, actives largely listed as inhibitors; 0.63% of 310,000 active; calls by dose curve; tested in A549 cells; note: potency is the fitted concentration of half-maximal effect; nearly all actives have a fitted effect of over 35% in size
# Vaccinia Venus – qHTS for Stage-Specific Inhibitors of Vaccinia Orthopoxvirus: Venus Reporter Primary qHTS; Vaccinia virus Venus reporter expression, fluorescence; Potency, µM (series often up to 36.5 µM), for the others: at the top dose activity change, negative = inhibition, hits mostly inhibitors; 0.46% of 330,000 active; calls by dose curve; tested in A549 cells; note: potency is the fitted concentration of half-maximal effect; nearly all actives have a fitted effect of over 30% in size
# FMDV antiviral – High Throughput Screening for Foot and Mouth Disease Virus Antivirals | FMDV antiviral cell-based qHTS | Potency, µM (top dose mostly 57.9 µM), without a hit: at the top dose activity change, negative = inhibition, hits mostly inhibitors | 1.2% of 410,000 active; calls by dose curve; tested in HEK293T cells; note: read-out not given here; potency is the fitted concentration of half-maximal effect; nearly all actives have a fitted effect of over 45% in size
# * = called active by the depositor; i = inactive; ? = inconclusive; . = no result given; [ ] = another dose, or the depositor's remark. Shown are actives, neighbours in structure and some others; about 7.3% of the full set was active somewhere. % is set by controls: 0 for no effect and ±100 for the full control effect.
SMILES,HCV inh,HCMV antiviral,VACV mCherry inh,Vaccinia Venus,FMDV antiviral
CC1CCCN(c2ccc(N)cc2C(N)=O)C1 (centres undefined),7.4%,?,-8.7%,-2.3%,-15.0%
O=C1C(c2ccncc2)=C(O)c2ccccc21,-0.4%,67.2,.,-20.5%,0.0%
Cc1ccc(OCC(=O)c2cc(C)c(C)cc2C)c([N+](=O)[O-])n1,-15.2%,67.2,.,-8.0%,-17.8%
Cc1ccc2nc(C)c3c(c2c1)N(c1ccc(F)cc1)CC3,?,?,?,-10.1%,-26.0%
CCOC(=O)C1=C(N)N2C(=O)C(C)SC2=C(C(=O)OC)C1c1cccc(OC)c1 (centres undefined),6.3%,-85.6*,.,.,-8.6%
C=CCN=c1scc(-c2ccc3c(c2)NC(=O)CO3)n1/N=C(\C)c1ccccn1,?,-95.0*,?,?,17.8µM*
C[C@H](NC(=O)c1nc[nH]c1C(=O)N1CCN(C(=O)OC(C)(C)C)CC1)C(=O)OCc1ccccc1,18.6%,4.4,i,-3.2%,-17.2%
CC(C)Cn1c(N)c(C(=O)COC(=O)c2cccc(Cl)c2)c(=O)n(C)c1=O,2.24µM*,-1.2,-19.0%,-12.9%,-22.4%
Cc1cc(-c2onc(C)c2C(=O)Nc2ccc(C(F)(F)F)cc2)no1,15.3%,0.2,i[7.34 µM],-1.9%[7.34 µM],-2.7%
COCCn1c(=O)cnc2cnc(Nc3cccc(OC)c3)nc21,.,.,.,.,-12.8%
O=C(O)c1ccc(N/N=C/c2ccc3c(c2)OCO3)cc1,-3.3%,-72.5*,-17.1%,-11.9%,25.1µM*
C=CCn1c2ccccc2c(=O)c2cc(C#CC[C@@H](C)O)ccc21,12.6µM*,211.0,?,-21.5%,48.6%
O=C(NCC1CCN(Cc2ccc(F)cc2)CC1)C1CCCN(c2ncnc3c2nc2n3CCCCC2)C1 (centres undefined),?,-61.5*,.,.,-14.5%
Cc1cnc2c(c1SCC(=O)NCc1ccc(F)cc1)c(=O)n(C)c(=O)n2C,.,18.8,-6.8%,-6.2%,-11.6%
O=C(C1=C[C@@H](c2ccccc2)C[C@@H](OCc2ccc(CO)cc2)O1)N1CCN(Cc2ccc3c(c2)OCO3)CC1,11.2µM*,-1.5,-22.0%,?,0.0%
COc1ccc(-c2cn(-c3ccc(Cl)cc3)c3[n+]2CCCCC3)cc1,-2.6%,-66.0*,i,-15.9%,-16.4%
CN1CCN(c2ncnc3c2[nH]c2ccc(F)cc23)CC1,10µM*,-13.1,-9.4%,-13.7%,?
C=CCn1c(C)cc(C(=O)COc2ccc(C)nc2[N+](=O)[O-])c1C,?,-92.1*,i,-14.1%,?
CCn1c(=O)oc2cc(NC(=O)CCl)ccc21,?,?,?,?,22.4µM*
COc1ccc(CN2C(=O)C(n3ccc4ccccc43)c3cccc(F)c32)cc1 (centres undefined),.,-72.0*,.,.,.
C/C(=N\NC(=S)NC(C)C)c1ccc(Cl)s1,6.31µM*,-30.0,-18.2%,-28.2%,1.2%
CCOc1ccc2[nH]c(=O)c(CN(Cc3cccs3)C(CC)c3nnnn3C(C)(C)CC)cc2c1 (centres undefined),10µM*,?,?,?,?
O=C(N/N=C/c1cc([N+](=O)[O-])ccc1O)c1cccc2ccccc12,.,-111.7*,.,.,.
COC(=O)c1cc(=O)n(Cc2ccc(F)cc2)c(=Nc2ccccc2)s1,?,-14.4,.,.,?
Cc1ccc(-c2csc3ncnc(-n4nnc5ccccc54)c23)cc1C,?,-32.4,-6.8%,-11.9%,?
SMILES,HCV inh,HCMV antiviral,VACV mCherry inh,Vaccinia Venus,FMDV antiviral
COC(=O)C(C)Sc1nc(NCc2ccccc2)nc(N(C)C)n1 (centres undefined),3.16µM*,-34.2,i,-9.8%,-13.3%
O=C(C1CC1)N(CCc1ccccc1)Cc1nc2ccccc2c(=O)[nH]1,7.3%,-9.0,.,?,28.2µM*
Cc1cccc(NC(=S)N/N=C/c2c[nH]c3ccccc23)c1,10µM*,5.0,?,?,-1.7%
CCC1CN2CCc3cc(OC)c(OC)cc3C2CC1CC1c2cc(OC)c(OC)cc2CCN1C(=O)C(Cc1c[nH]c2ccccc12)NC(=O)OC(C)(C)C (centres undefined),11.2µM*,?,-11.9%,-25.8%,-17.6%
Cn1c(CS(=O)Cc2c(Cl)cccc2Cl)nnc1SCc1ccc(Cl)cc1 (centres undefined),-17.7%,-11.9,.,.,-2.5%
CCc1c(C)c2ccc3c(c2oc1=O)CN(Cc1ccccc1)CO3,.,-24.6,-7.7%,-10.1%,-1.8%
O=C1Nc2cc(C(=O)NCCCN3CCCC3)ccc2S/C1=C/c1cccc(Cl)c1,.,82.2,?,?,-4.0%
Cc1ccc(S(=O)(=O)/N=C2\C=C(NS(=O)(=O)c3ccccc3)C(=O)c3ccccc32)c(C)c1,-1.0%,-90.6*,?,11.6%,34.5%
CCc1nccc2c1[nH]c1ccccc12,11.2µM*,.,-1.7%,-6.4%,-25.9%
C[C@@H]1CN([C@H](C)CO)C(=O)CCCn2nncc2CO[C@H]1CN(C)Cc1cccc(C(=O)O)c1,.,23.2,i,-3.6%,-4.5%
CC(C)NC(=O)C1CCN(c2nc3ccccc3nc2C(F)(F)F)CC1,.,-12.1,-9.8%,-15.7%,-20.7%
Cc1c(NC(=O)c2ccc([N+](=O)[O-])o2)cccc1-c1nc2ncccc2o1,?,-86.5*,?,?,?
CC12CC[C@@](C(=O)O)(C(=O)C1=O)C2(C)C,.,.,.,.,-3.4%
O=C(c1ccco1)N1CCN(C(=O)c2cccn3c(=O)c4c5c(sc4nc23)CCCC5)CC1,-6.9%,-34.7,.,.,-1.3%
COc1cc(=O)n2c(c1C(=O)N(C)Cc1cscn1)CCN(Cc1c(C)[nH]c3ccccc13)CC2,.,.,i,-7.5%,-5.9%
Cc1cc(C)n2cc(CSc3ccc(Br)cc3)nc2n1,-11.8%,30.0,i,-3.6%,19.2%
Cc1cc(N2CCC(C)CC2)nc2ccc(NC(=O)/C=C/c3cccc(Cl)c3)cc12,.,-29.5,5.8%,5.0%,-24.4%
O=C(O)CN(CC(=O)O)CC1=CC2C(=CC1=O)Oc1cc(O)c(CN(CC(=O)O)CC(=O)O)cc1C21OC(=O)c2ccccc21 (centres undefined),.,.,45.5%,i,-1.3%
CC1Cc2ccccc2N1C(=O)CSc1nncn1C (centres undefined),-1.2%,34.8,-5.6%,-3.5%,-12.2%
COc1ccc(Nc2nc(NCc3ccco3)nc(N/N=C/c3ccc(O)cc3)n2)cc1,?,-61.0*,?,-25.8%,-9.1%
